{"source": "PubChem BioAssay AID1259422", "about": "(The Scripps Research Institute Molecular Screening Center, 2018)", "note": "Among all 640,000 compounds or so, about 9,300 (1.5%) were called active. The sample holds actives, similar compounds and a random draw of the others, so the mix is not that of the screen. Rule as the data show it: active = inhibition above about 32%; inactive = the rest.", "data": [{"assay": "TEAD-YAP interaction inhibition, primary screen, TEAD-YAP interaction inhibitor project, luminescence, HEK-TIYL cells (AID 1259422);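 also: 0% = median of test compound wells and 100% = reference inhibitor wells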", "details": "TEAD-Gal4/YAP UAS-luciferase luminescence, at 9.12 µM, active compounds read high", "values": [{"smiles": "COc1ccc(C2=CC(c3ccc(OC)c(OC)c3)n3ncnc3N2)cc1OC", "note": "(stereo not given)", "inhibition": "3.8% (inactive)"}, {"smiles": "CSc1ncc(Cl)c(C(=O)N2CCN(c3cccc(Cl)c3)CC2)n1", "inhibition": "39% (active)"}, {"smiles": "N#CC1=C(N)Oc2ccc3ncccc3c2C1c1ccccc1F", "note": "(stereo not given)", "inhibition": "50.8% (active)"}, {"smiles": "CCCCN(CCCC)C(=O)Nc1nc2ccccc2[nH]1", "inhibition": "59.5% (active)"}, {"smiles": "COCCNC(=O)Cn1cnc2c(nnn2-c2ccc(Cl)cc2)c1=O", "inhibition": "2.42% (inactive)"}, {"smiles": "CC1=C(C(=O)Nc2cccc(Cl)c2)C(c2ccc([N+](=O)[O-])cc2)NC(=O)N1", "note": "(stereo not given)", "inhibition": "-2.46% (inactive)"}, {"smiles": "CC1CCCC(NC(=O)CCCn2nnc3ccccc3c2=O)C1C", "note": "(stereo not given)", "inhibition": "-2.4% (inactive)"}, {"smiles": "COC(=O)c1cccc(NS(=O)(=O)c2ccc3ccccc3c2)c1C", "inhibition": "-7.45% (inactive)"}, {"smiles": "N#Cc1c(NC(=O)c2cc([N+](=O)[O-])nn2Cc2ccccc2)sc2c1CCC2", "inhibition": "2.14% (inactive)"}, {"smiles": "CN1CCN(c2ccc(NC(=O)c3cc(Br)cc(Br)c3O)cc2Cl)CC1", "inhibition": "68% (active)"}, {"smiles": "Nc1nnc(SCC(=O)NC2CCCc3ccccc32)s1", "note": "(stereo not given)", "inhibition": "0.12% (inactive)"}, {"smiles": "Cc1ccsc1C(=O)NCC1CCC2(CCN(C(=O)c3ccc(F)cc3)CC2)O1", "note": "(stereo not given)", "inhibition": "-0.6% (inactive)"}, {"smiles": "CN(C)CCCn1c(-c2ccc(Cl)cc2)csc1=Nc1ccccc1", "inhibition": "5.26% (inactive)"}, {"smiles": "COc1ccccc1N1CCN(C(=O)CSc2nc3ccccc3c(=O)n2Cc2cccs2)CC1", "inhibition": "-7.66% (inactive)"}, {"smiles": "CCOC(=O)C1=C(c2ccccc2)N=c2s/c(=C\\c3ccc4c(c3)OCO4)c(=O)n2C1c1ccc(OC)c(OC)c1", "note": "(stereo not given)", "inhibition": "6.04% (inactive)"}, {"smiles": "COC(=O)c1cnc(N(C)C2CCCCC2)c2ccccc12", "inhibition": "6.67% (inactive)"}, {"smiles": "O=c1c(/C=N/Nc2ccc(C(F)(F)F)cn2)c(Cl)nc2ccccn12", "inhibition": "52.1% (active)"}, {"smiles": "CN(C)c1nc(N)nc(CSc2nnnn2-c2cccc3ccccc23)n1", "inhibition": "35.1% (active)"}, {"smiles": "CN1/C(=C/C(=S)C(C)(C)C)Sc2ccccc21", "inhibition": "-12.6% (inactive)"}, {"smiles": "COc1ccc(C(=O)NCC(=O)NNc2ncnc(N)c2[N+](=O)[O-])c(OC)c1", "inhibition": "11.1% (inactive)"}, {"smiles": "Cc1cnc(Nc2ccc(N3CCOCC3)cc2)nc1Nc1ccccc1-c1ncn[nH]1", "inhibition": "68.8% (active)"}, {"smiles": "C/C(=N\\NC(=O)c1nnn(-c2nonc2N)c1C)c1ccc(Cl)c(Cl)c1", "inhibition": "-6.68% (inactive)"}, {"smiles": "CCOC(=O)N1CCc2c(sc(NC(=O)c3ccc([N+](=O)[O-])s3)c2C#N)C1", "inhibition": "3.38% (inactive)"}, {"smiles": "CC(C)(C#N)OC(=O)Nc1cccc(Cl)c1", "inhibition": "-3.72% (inactive)"}, {"smiles": "Cc1nc2ccccn2c1C(=O)NCc1ccc(Oc2ccccc2)cc1", "inhibition": "62.4% (active)"}, {"smiles": "CN1CCN(c2ncn(-c3ccc(Nc4nccc(-c5ccc(NS(C)(=O)=O)cc5)n4)cc3)n2)CC1", "inhibition": "-0.18% (inactive)"}, {"smiles": "Nc1cccc(-c2nc(NCCO)c3ncn(-c4ccccc4)c3n2)c1", "inhibition": "31.7% (inactive)"}, {"smiles": "COC(CNc1cc(-c2cccc(C(F)(F)F)c2)nc(-c2ccncc2)n1)OC", "inhibition": "14.2% (inactive)"}, {"smiles": "Nc1c(C(=O)N2CCCCC2)sc2nc3c(cc12)CCC3", "inhibition": "-59.9% (inactive)"}, {"smiles": "Nc1nc(Cn2c(-c3nonc3N)nc3ccccc32)nc(N2CCCCC2)n1", "inhibition": "5.35% (inactive)"}, {"smiles": "c1cncc(Nc2nccc(Nc3ccc(N4CCOCC4)cc3)n2)c1", "inhibition": "2.14% (inactive)"}, {"smiles": "O=S(=O)(c1ccc2ccccc2c1)N1CCSC1c1ccc2c3c(cccc13)CC2", "note": "(stereo not given)", "inhibition": "-6.22% (inactive)"}, {"smiles": "CN1N=C(C(F)(F)F)/C(=N/OC(=O)c2ccc(Cl)cc2Cl)C1=O", "inhibition": "6.23% (inactive)"}, {"smiles": "CC(C)n1cnc2c(NC3CC3)nc(-c3ccc(N4CCOCC4)nc3)nc21", "inhibition": "1.84% (inactive)"}, {"smiles": "CCC(C)NC(=O)C(C(F)(F)F)(C(F)(F)F)C(F)(F)F", "note": "(stereo not given)", "inhibition": "4.25% (inactive)"}, {"smiles": "COc1ccc(Cl)cc1C1=N/C(=C\\c2coc3ccccc3c2=O)C(=O)O1", "inhibition": "1.35% (inactive)"}, {"smiles": "COc1ccc(-c2cnnn2-c2ccc(-c3csc(N)n3)cc2)cc1", "inhibition": "9.88% (inactive)"}, {"smiles": "CC1=C(C(=O)OC(C)C)C(c2cccs2)C2=C(CC(c3ccco3)CC2=O)N1", "note": "(stereo not given)", "inhibition": "60.2% (active)"}, {"smiles": "Cc1ccc(N(C(=O)c2snc(C(N)=O)c2N)C(C)C(=O)NC(C)(C)C)cc1C", "note": "(stereo not given)", "inhibition": "-0.01% (inactive)"}, {"smiles": "Cc1c(Cl)cccc1NC(=O)c1cnn2c(C(F)(F)F)cc(-c3ccco3)nc12", "inhibition": "0.28% (inactive)"}, {"smiles": "CC(=O)Nc1ccc(Nc2nc(-c3ccccc3)nc3c2ncn3C(C)C)cc1", "inhibition": "18% (inactive)"}, {"smiles": "Cc1ccc(Nc2nc(-c3ccc(Br)cc3)cs2)cc1Cl", "inhibition": "-7.82% (inactive)"}, {"smiles": "COc1ccc(NC(=S)Nc2ccccc2C(C)=O)cc1", "inhibition": "8.25% (inactive)"}, {"smiles": "COC(=O)C1=C(C)NC2=C(C(=O)c3ccccc32)C1c1ccc(OC)cc1", "note": "(stereo not given)", "inhibition": "-0.11% (inactive)"}, {"smiles": "CCOC(=O)CSC1=C(C#N)C(c2ccccc2)CC(=O)N1", "note": "(stereo not given)", "inhibition": "53.9% (active)"}, {"smiles": "Cc1ccc(/C=N/NC(=O)c2ccc(Cl)cc2O)o1", "inhibition": "-20.5% (inactive)"}, {"smiles": "CC(=O)Nc1ccc(Nc2nc(-c3ccc(C(N)=O)cc3)nc3nc[nH]c23)cc1", "inhibition": "5.81% (inactive)"}, {"smiles": "COc1ccccc1-n1nc(C(=O)N2CCN(c3ccccc3)CC2)c2ccccc2c1=O", "inhibition": "0.45% (inactive)"}, {"smiles": "CCOC(=O)N1CCN(C(=O)CC2C(=O)NCCN2Cc2ccccc2C)CC1", "note": "(stereo not given)", "inhibition": "4.23% (inactive)"}, {"smiles": "N#Cc1ccc(C23CC4CC(CC(C4)C2)C3)nc1SCC(=O)Nc1nc2ccccc2s1", "inhibition": "3.55% (inactive)"}, {"smiles": "CCCN(CCC)S(=O)(=O)c1ccc2[nH]c(=O)ccc2c1", "inhibition": "-11.6% (inactive)"}, {"smiles": "CCC/C=N/NC(=O)c1cc(OC)c(OC)c(OC)c1", "inhibition": "59.2% (active)"}, {"smiles": "COc1ccc(C(=O)N2CCC[C@@H]2[C@@H](O)c2cccs2)cc1Cn1cccn1", "inhibition": "-11.1% (inactive)"}, {"smiles": "CCOc1ccccc1OCC(=O)OCc1ccccc1", "inhibition": "2.74% (inactive)"}, {"smiles": "Cc1cccnc1NC(=S)NC(=O)c1cc2ccccc2o1", "inhibition": "-26.1% (inactive)"}, {"smiles": "COc1ccc(NC(=O)CS(=O)CC(=O)Nc2ccccc2-c2ccccc2)cc1", "note": "(stereo not given)", "inhibition": "-6.02% (inactive)"}, {"smiles": "COc1ccccc1N=c1scc(-c2ccccc2)n1CCO", "inhibition": "1.29% (inactive)"}, {"smiles": "O=C(c1c[nH]c(=O)n(-c2ccc(F)c(Cl)c2)c1=O)N1CCCc2ccccc21", "inhibition": "38.2% (active)"}, {"smiles": "O=C(c1ccccc1F)N1CCc2nnc(Cc3ccccc3)n2CC1", "inhibition": "6.95% (inactive)"}, {"smiles": "COC(=O)C1C(=O)NC(SCC(=O)Nc2ccc(OC)cc2)=C(C#N)C1c1ccc(C)cc1", "note": "(stereo not given)", "inhibition": "-9.22% (inactive)"}, {"smiles": "CN(C(=O)Cn1nc2c3ccccc3nc(C3CC3)n2c1=O)C1CCCCC1", "inhibition": "-4.4% (inactive)"}, {"smiles": "C=CCn1c(C)cc(C2=NNC(=NCC)SC2)c1C", "inhibition": "99.6% (active)"}, {"smiles": "N/C(=N/OC(=O)c1ccccc1I)c1nonc1N", "inhibition": "-2.53% (inactive)"}, {"smiles": "O=[N+]([O-])c1ccccc1Oc1cccc2cccnc12", "inhibition": "-9.26% (inactive)"}, {"smiles": "Cc1nc(-c2ccc(NC(=O)c3cccs3)cc2)cs1", "inhibition": "48.2% (active)"}, {"smiles": "COc1cccc(/C=C/C(=O)c2cc3ccccc3oc2=O)c1", "inhibition": "-6.12% (inactive)"}, {"smiles": "COc1cccc(/C=N/Nc2ncnc3nc[nH]c23)c1OC", "inhibition": "37.2% (active)"}, {"smiles": "CCC1CCCCN1C(=O)Cn1c2ccccc2c(=O)c2cc(C)ccc21", "note": "(stereo not given)", "inhibition": "-3.07% (inactive)"}, {"smiles": "CSc1sc(SC)c(CO)c1CO", "inhibition": "-4.01% (inactive)"}, {"smiles": "O=C1NC2(CCN(C(=O)C3CCN3C3CCCCC3)CC2)Nc2ccccc21", "note": "(stereo not given)", "inhibition": "7.24% (inactive)"}, {"smiles": "COc1ccc(-c2nc3sc(-c4ccc(OC)cc4)nc3s2)cc1", "inhibition": "-1.58% (inactive)"}, {"smiles": "COc1ccc(C(=O)N/N=C(\\C)CC(=O)Nc2ccccc2)c(OC)c1", "inhibition": "-36.2% (inactive)"}, {"smiles": "Cc1ccccc1C(=O)NCC1(c2cccs2)CC1", "inhibition": "-38.7% (inactive)"}, {"smiles": "O=S(=O)(NCc1ccccc1)c1cccc(S(=O)(=O)NCc2ccccc2)c1", "inhibition": "4.17% (inactive)"}, {"smiles": "COc1ccc(S(=O)(=O)/N=C2/C=C(Nc3ccc(O)cc3)C(=O)c3ccccc32)cc1", "inhibition": "99.3% (active)"}, {"smiles": "Cc1c(CN2CCCC(CNC(=O)c3ccc4c(c3)OCO4)C2)[nH]c2ccccc12", "note": "(stereo not given)", "inhibition": "13.5% (inactive)"}, {"smiles": "CC1=C(C#N)C(c2ccc3c(c2)OCO3)C2=C(CC(C)(C)CC2=O)N1", "note": "(stereo not given)", "inhibition": "10.8% (inactive)"}, {"smiles": "CC(=O)Nc1ccc2nc(NC(=O)c3ccc(S(=O)(=O)N4CCCCC4)cc3)sc2c1", "inhibition": "1.92% (inactive)"}, {"smiles": "CC(=O)Nc1cccc(C(=O)N/N=C/c2c(O)ccc3ccccc23)c1", "inhibition": "14.8% (inactive)"}, {"smiles": "CCN(C(=O)COc1ccc(Cl)cc1)c1nnc(-c2cccnc2)s1", "inhibition": "-11.5% (inactive)"}, {"smiles": "CC(=O)Nc1ccc(Nc2nc(Nc3ccc(-n4ccnc4)cc3)nc3c2ncn3-c2ccsc2)cc1", "inhibition": "24.8% (inactive)"}, {"smiles": "Cc1ccc(-c2ncn(-c3ccc(Nc4ncc(F)c(-c5cccc(N6CCOCC6)c5)n4)cc3)n2)cn1", "inhibition": "28.1% (inactive)"}, {"smiles": "O=C(COc1ccc(CO)cc1)Nc1ccc(Cl)c(Cl)c1", "inhibition": "-15.9% (inactive)"}, {"smiles": "Cc1ccc2nc3c(nc2c1)C(=O)c1ccccc1-3", "inhibition": "46.8% (active)"}, {"smiles": "CC(C)(C)NCCOc1ccccc1F", "inhibition": "14.1% (inactive)"}, {"smiles": "CCn1c(COc2ccccc2OC)nnc1SCC(=O)NC", "inhibition": "4.57% (inactive)"}, {"smiles": "Cc1cnc(Nc2ccc(N3CCOCC3)cc2)nc1NCc1cccc(C(F)(F)F)c1", "inhibition": "67.6% (active)"}, {"smiles": "COc1ccc(-c2cn3cc(C(=O)O)ccc3n2)cc1", "inhibition": "15.8% (inactive)"}, {"smiles": "CS(=O)(=O)N(CC(=O)NCCC1=CCCCC1)c1ccc(OCc2ccccc2)cc1", "inhibition": "5.23% (inactive)"}, {"smiles": "CC1(C2CCN(C(=O)c3ccc(N4CCCCC4)cc3)CC2)NC(=O)NC1=O", "note": "(stereo not given)", "inhibition": "-7.9% (inactive)"}]}]}
